Measurements taken from PubChem BioAssay AID588649 (The Scripps Research Institute Molecular Screening Center, 2011).
The list shows a part of the results. Values without a mark were called inactive. Activity calls are given as the source filed them. Cut-off read from the data, not from the text of the source: active = inhibition above about 40%; inactive = the rest.

System: Fam108b (ABHD17B) [Mus musculus]
Experiment: mouse ABHD17B hydrolase inhibitors – biochemical, gel-based ABPP, soluble recombinant form, HTS hits, late-stage follow-up (AID 588649)
Settings: fluorophosphonate probe, at 20 µM, active compounds read high

| Structure (SMILES) | inhibition |
| --- | --- |
| O=C(Nc1ccc(-c2csc(Nc3cccc(C(F)(F)F)c3)n2)cc1)c1cccc(C(F)(F)F)c1 | 85% (active) |
| Cc1ccc(S(=O)(=O)N=C2C=C(Sc3ncn[nH]3)C(=O)c3ccccc32)cc1 | 90% (active) |
| COc1ccc(NS(=O)(=O)c2cc(NC(=O)CC(=O)c3ccc([N+](=O)[O-])cc3)ccc2C)cc1 | 25% |
| COc1ccc(/C=C/C(=O)OCC(=O)Nc2cccc(Oc3ccccc3)c2)c(OC)c1 | 90% (active) |
| CC[N+](C)(CC)CCC[n+]1c(-c2ccccc2)c2cc(N)ccc2c2ccc(N)cc21 | 25% |
| O=C(NNc1c2ccccc2nc2ccccc12)c1cc2ccccc2cc1O | 10% |
| Nc1ccc2nc3c(=O)[nH]c(=S)[nH]c3nc2c1 | 0% |
| Oc1c(Cl)cc(Cl)c(Cl)c1Cc1c(O)c(Cl)cc(Cl)c1Cl | 65% (active) |
